Source: the supplement of paper PMC4709259
Structures can show the parent of a compound that is named as a salt. ± gives the standard deviation.

Assays:
Jurkat [1] = assay: mean cell size (FSC-A) relative to DMSO control (fraction of control); higher = larger cells; conditions: 48 h
In short: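 Jurkat cells at 600 cells/µl were incubated for 1 h and then treated for 48h with the Enzo Screen-Well FDA Approved Drug Library v2.0 at 25µM, with DMSO at 0.9% (v/v) final. Compounds that reduced counts below 20% of controls were retested in 10-fold dilutions down to 25nM. Cell count and mean cell size, taken as forward scatter area, were measured by flow cytometry relative to solvent-only controls. Each plate carried 6-12 controls, and values are means of 3 biological replicates.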

Jurkat [2] = assay: cell count relative to DMSO control (fraction of control); higher = more cells (less growth inhibition); conditions: 48 h

Structure (SMILES)	mean cell size (Jurkat [1])	cell count (Jurkat [2])
NC[C@@H]1O[C@H](O[C@H]2[C@@H](O)[C@H](O[C@@H]3[C@@H](O)[C@H](N)C[C@H](N)[C@H]3O[C@H]3O[C@H](CO)[C@@H](O)[C@H](O)[C@H]3N)O[C@@H]2CO)[C@H](N)[C@@H](O)[C@@H]1O [Paromomycin Sulfate] (concentration: 25 µM)	0.949 ± 0.012	0.773 ± 0.041
CC(C)NCC(O)COc1ccc(COCCOC(C)C)cc1 (centres undefined) [Bisoprolol Fumarate] (concentration: 25 µM)	0.964 ± 0.046	0.732 ± 0.035
C=C1/C(=C\C=C2/CCC[C@]3(C)[C@@H]([C@H](C)CCCC(C)(C)O)CC[C@@H]23)C[C@@H](O)C[C@@H]1O [Calcitriol] (concentration: 25 µM)	0.8848 ± 0.0063	0.893 ± 0.088
COc1nc(N)nc2c1ncn2[C@@H]1O[C@H](CO)[C@@H](O)[C@@H]1O [Nelarabine] (concentration: 25 µM)	1.4 ± 0.014	0.201 ± 0.029
CN1CCC[C@H]1c1cccnc1 [Nicotine] (concentration: 25 µM)	0.936 ± 0.045	0.561 ± 0.18
NC[C@H]1O[C@H](O[C@H]2[C@H](O)[C@@H](O[C@H]3O[C@H](CO)[C@@H](O)[C@H](N)[C@H]3O)[C@H](N)C[C@@H]2N)[C@H](N)C[C@@H]1O [Tobramycin] (concentration: 25 µM)	1.01 ± 0.054	0.65 ± 0.082
CC(=O)[C@@]1(O)CC[C@H]2[C@@H]3C[C@H](C)C4=CC(=O)C=C[C@]4(C)[C@@]3(F)[C@@H](O)C[C@@]21C [Fluorometholone] (concentration: 25 µM)	0.914 ± 0.06	0.639 ± 0.12
COc1ccc(CCN(C)CCCC(C#N)(c2ccc(OC)c(OC)c2)C(C)C)cc1OC (centres undefined) [Verapamil·HCl] (concentration: 25 µM)	0.939 ± 0.025	0.756 ± 0.042
CCOC(=O)[C@H](CCc1ccccc1)N[C@@H](C)C(=O)N1[C@H](C(=O)O)C[C@H]2CCCC[C@@H]21 [Trandolapril] (concentration: 25 µM)	0.973 ± 0.044	0.924 ± 0.12
Cc1cc(C(=O)NNCc2ccccc2)no1 [Isocarboxazid] (concentration: 25 µM)	0.965 ± 0.057	0.735 ± 0.1
Brc1c(NC2=NCCN2)ccc2nccnc12 [Brimonidine] (concentration: 25 µM)	0.954 ± 0.027	0.9 ± 0.091
Nc1ncn([C@@H]2O[C@H](CO)[C@@H](O)[C@H]2O)c(=O)n1 [Azacitidine] (concentration: 25 µM)	0.9766 ± 0.0047	0.668 ± 0.11
CNC(=O)c1cc(Oc2ccc(NC(=O)Nc3ccc(Cl)c(C(F)(F)F)c3)cc2)ccn1 [Sorafenib Tosylate] (concentration: 2.5 µM)	0.919 ± 0.022	0.999 ± 0.032
C[C@@H]1C/C=C/C=C/C=C/C=C/[C@H](O[C@@H]2O[C@H](C)[C@@H](O)[C@H](N)[C@@H]2O)C[C@@H]2O[C@](O)(C[C@@H](O)C[C@H]3O[C@@H]3/C=C/C(=O)O1)C[C@H](O)[C@H]2C(=O)O [Natamycin] (concentration: 25 µM)	0.951 ± 0.015	1.01 ± 0.096
C=C(c1ccc(C(=O)O)cc1)c1cc2c(cc1C)C(C)(C)CCC2(C)C [Bexarotene] (concentration: 2.5 µM)	0.942 ± 0.017	0.955 ± 0.09
CCOC(=O)[C@H](CCc1ccccc1)N[C@H]1CCc2ccccc2N(CC(=O)O)C1=O [Benazepril·HCl] (concentration: 25 µM)	0.965 ± 0.012	0.885 ± 0.035
CC(C)C(=O)Nc1ccc([N+](=O)[O-])c(C(F)(F)F)c1 [Flutamide] (concentration: 25 µM)	0.918 ± 0.033	0.329 ± 0.14
NCCS [Cysteamine·HCl] (concentration: 25 µM)	0.957 ± 0.034	0.513 ± 0.13
N[C@@H](Cc1cc(I)c(Oc2cc(I)c(O)c(I)c2)c(I)c1)C(=O)O [Levothyroxine·Na] (concentration: 25 µM)	1.02 ± 0.059	0.808 ± 0.087
O=C1c2cccc3c2[C@H](CCC3)CN1[C@@H]1CN2CCC1CC2 [Palonosetron·HCl] (concentration: 25 µM)	1.07 ± 0.033	0.721 ± 0.022
O=C1NC(c2ccccc2)(c2ccccc2)C(=O)N1COP(=O)(O)O [Fosphenytoin·Na Pentahydrate] (concentration: 25 µM)	0.887 ± 0.058	0.498 ± 0.074
CCCC(CCC)C(=O)O [Valproate·Na] (concentration: 25 µM)	0.999 ± 0.025	1.01 ± 0.096
